Experimental data: the supplement of paper PMC10849652
Targets with a hit are over-represented here; the source holds about 8,800 in all. About 0.5% of all pairs of compound and target were hits.

compound: CCCS(=O)(=O)Nc1ccc(F)c(C(=O)c2c[nH]c3ncc(-c4ccc(Cl)cc4)cc23)c1F [vemurafenib]; test: log2 fold change, soluble protein after heating vs DMSO (PISA); higher = thermal stabilisation; K562 lysate, 10 uM; active = over 0.2 and 3.5 SD of the protein, either way, in both replicates (recomputed)
Outline: (§1)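 Values give the log-two fold change in thermal stability against solvent controls, from duplicates. Crude K562 extract at 1 mg/mL protein, made by dounce homogenisation in PBS pH 7.4 with 1 mM MgCl2, was treated with 10 μM compound for 30 min. After 3 min heating across 48°C-58°C, aliquots were pooled, adjusted to 0.5% NP-40 at 4°C and centrifuged at 21,000xg for 90 min. The supernatant was measured by TMTpro 16plex LC-MS/MS with channel sums equalised.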

UniProt O95857, sequence (O95857 whole entry, looked up): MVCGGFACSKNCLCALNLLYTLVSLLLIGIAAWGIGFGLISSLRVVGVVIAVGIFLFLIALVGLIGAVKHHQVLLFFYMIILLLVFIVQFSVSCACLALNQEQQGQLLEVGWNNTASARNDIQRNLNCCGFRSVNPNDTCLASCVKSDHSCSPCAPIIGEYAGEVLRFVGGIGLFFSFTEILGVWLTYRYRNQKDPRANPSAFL
UniProt P68363, sequence (P68363 whole entry, looked up): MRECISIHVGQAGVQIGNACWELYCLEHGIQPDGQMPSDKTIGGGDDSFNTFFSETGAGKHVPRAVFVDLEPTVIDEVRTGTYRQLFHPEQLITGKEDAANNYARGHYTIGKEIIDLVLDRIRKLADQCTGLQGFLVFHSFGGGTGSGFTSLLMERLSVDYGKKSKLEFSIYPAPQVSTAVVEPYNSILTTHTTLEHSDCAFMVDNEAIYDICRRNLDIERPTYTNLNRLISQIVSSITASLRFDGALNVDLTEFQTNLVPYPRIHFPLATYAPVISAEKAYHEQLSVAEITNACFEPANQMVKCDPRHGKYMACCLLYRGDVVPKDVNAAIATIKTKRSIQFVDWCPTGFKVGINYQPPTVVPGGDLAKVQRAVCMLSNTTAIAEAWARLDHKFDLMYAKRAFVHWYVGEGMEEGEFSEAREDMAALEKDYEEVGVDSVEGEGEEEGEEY
UniProt Q07157, sequence (Q07157 whole entry, looked up): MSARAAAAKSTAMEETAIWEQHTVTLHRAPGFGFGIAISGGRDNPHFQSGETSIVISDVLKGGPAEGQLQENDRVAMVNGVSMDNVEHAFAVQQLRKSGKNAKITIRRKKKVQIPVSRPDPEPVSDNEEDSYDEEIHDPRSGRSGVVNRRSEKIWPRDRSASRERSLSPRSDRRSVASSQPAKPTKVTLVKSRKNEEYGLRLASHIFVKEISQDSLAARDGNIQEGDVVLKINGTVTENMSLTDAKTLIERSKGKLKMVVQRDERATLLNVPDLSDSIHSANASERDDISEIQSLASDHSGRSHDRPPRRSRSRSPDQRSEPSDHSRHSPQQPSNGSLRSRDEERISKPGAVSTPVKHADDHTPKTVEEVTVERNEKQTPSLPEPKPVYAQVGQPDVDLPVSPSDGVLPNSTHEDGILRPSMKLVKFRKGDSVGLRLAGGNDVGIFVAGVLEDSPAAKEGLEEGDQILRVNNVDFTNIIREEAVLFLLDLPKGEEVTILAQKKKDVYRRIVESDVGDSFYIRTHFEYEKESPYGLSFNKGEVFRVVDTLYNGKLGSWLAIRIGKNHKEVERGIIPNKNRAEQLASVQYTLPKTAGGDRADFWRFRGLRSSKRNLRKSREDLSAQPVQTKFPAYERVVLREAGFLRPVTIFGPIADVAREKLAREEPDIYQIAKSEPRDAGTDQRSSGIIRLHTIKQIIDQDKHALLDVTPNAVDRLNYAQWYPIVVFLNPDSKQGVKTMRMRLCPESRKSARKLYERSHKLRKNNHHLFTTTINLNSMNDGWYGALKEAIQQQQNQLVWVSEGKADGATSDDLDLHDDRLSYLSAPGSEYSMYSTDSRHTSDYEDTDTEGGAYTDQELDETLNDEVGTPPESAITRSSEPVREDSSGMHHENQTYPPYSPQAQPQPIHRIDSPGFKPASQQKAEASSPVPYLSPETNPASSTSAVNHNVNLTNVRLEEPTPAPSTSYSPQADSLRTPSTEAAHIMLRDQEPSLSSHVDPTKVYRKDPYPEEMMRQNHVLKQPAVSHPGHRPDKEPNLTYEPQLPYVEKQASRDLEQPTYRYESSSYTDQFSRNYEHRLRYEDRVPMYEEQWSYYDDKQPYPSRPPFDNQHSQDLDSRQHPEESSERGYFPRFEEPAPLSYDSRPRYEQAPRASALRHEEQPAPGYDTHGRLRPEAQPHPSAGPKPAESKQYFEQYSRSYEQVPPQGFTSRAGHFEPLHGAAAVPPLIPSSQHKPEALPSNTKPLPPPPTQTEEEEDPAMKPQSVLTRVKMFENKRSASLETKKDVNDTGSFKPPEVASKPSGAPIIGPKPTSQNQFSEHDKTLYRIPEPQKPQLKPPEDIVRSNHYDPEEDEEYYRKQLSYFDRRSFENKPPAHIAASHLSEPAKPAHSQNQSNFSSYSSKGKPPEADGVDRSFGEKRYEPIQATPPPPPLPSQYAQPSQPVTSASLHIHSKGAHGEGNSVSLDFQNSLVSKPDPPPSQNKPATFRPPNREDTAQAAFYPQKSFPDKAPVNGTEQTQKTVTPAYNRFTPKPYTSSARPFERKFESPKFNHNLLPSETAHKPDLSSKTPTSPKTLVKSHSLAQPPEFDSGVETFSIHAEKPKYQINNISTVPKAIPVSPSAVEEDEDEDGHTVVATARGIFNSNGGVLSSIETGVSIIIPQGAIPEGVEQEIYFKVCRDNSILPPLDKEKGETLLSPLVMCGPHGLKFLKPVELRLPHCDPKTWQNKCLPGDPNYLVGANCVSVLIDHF
UniProt Q9Y4P3, sequence (Q9Y4P3 whole entry, looked up): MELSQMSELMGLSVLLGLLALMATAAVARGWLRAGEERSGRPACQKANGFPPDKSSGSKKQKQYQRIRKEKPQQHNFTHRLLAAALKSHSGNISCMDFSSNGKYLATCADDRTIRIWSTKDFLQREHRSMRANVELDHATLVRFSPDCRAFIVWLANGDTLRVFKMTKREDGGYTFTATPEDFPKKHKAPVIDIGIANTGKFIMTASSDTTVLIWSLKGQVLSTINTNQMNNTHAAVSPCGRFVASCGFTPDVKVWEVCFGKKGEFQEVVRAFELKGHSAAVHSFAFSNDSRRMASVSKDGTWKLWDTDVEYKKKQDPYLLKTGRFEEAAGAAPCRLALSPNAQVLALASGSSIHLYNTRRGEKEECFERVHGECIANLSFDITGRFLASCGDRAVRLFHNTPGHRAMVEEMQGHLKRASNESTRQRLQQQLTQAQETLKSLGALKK
UniProt Q5T6F2, sequence (Q5T6F2 whole entry, looked up): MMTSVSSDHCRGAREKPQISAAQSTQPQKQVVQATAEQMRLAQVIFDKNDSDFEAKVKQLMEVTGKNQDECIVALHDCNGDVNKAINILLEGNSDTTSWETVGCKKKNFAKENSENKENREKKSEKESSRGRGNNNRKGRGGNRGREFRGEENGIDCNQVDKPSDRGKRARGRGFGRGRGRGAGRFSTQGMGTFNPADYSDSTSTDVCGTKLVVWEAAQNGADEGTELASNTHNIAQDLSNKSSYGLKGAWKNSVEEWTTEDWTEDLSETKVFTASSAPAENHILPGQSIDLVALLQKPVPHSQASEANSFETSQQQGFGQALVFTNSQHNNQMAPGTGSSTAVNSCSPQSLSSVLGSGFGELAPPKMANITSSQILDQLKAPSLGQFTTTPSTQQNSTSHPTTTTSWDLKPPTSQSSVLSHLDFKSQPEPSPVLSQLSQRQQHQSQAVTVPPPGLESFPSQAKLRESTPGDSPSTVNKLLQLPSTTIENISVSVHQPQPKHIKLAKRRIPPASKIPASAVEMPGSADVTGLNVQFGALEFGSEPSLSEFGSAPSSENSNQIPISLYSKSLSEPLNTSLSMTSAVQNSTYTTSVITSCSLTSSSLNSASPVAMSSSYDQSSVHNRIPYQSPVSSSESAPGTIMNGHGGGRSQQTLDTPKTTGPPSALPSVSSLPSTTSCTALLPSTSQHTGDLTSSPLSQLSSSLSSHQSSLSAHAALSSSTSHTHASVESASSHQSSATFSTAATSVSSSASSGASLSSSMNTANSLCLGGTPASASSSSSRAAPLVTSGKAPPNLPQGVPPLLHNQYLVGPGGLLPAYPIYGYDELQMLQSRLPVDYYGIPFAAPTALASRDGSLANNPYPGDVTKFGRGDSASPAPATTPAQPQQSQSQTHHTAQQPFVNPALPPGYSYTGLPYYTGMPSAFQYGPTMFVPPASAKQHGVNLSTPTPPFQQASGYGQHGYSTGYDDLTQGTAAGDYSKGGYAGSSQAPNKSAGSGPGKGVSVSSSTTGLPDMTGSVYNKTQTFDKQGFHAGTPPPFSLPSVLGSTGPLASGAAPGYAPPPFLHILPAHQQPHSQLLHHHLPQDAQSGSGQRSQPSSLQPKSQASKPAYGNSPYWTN
UniProt Q12788, sequence (Q12788 whole entry, looked up): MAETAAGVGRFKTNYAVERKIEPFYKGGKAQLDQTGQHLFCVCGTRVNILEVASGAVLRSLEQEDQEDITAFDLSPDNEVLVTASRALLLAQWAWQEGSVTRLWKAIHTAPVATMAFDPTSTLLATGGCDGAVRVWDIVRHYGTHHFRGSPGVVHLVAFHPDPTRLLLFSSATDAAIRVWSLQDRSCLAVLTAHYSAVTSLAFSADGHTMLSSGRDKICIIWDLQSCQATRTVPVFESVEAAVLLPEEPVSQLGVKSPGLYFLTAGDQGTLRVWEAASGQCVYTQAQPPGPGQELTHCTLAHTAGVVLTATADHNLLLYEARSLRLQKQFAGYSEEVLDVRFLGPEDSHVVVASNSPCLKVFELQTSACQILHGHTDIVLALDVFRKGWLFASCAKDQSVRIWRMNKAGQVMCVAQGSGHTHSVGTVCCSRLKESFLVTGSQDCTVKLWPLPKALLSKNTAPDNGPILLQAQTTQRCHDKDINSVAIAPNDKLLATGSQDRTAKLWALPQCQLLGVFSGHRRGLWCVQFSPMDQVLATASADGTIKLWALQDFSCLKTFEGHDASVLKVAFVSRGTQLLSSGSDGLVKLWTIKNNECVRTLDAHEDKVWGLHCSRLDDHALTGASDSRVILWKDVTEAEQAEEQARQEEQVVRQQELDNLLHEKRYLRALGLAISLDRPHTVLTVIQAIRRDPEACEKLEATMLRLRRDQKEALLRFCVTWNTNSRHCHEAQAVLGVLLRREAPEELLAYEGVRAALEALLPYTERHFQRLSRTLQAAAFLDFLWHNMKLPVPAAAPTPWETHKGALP
UniProt P67936, sequence (P67936 whole entry, looked up): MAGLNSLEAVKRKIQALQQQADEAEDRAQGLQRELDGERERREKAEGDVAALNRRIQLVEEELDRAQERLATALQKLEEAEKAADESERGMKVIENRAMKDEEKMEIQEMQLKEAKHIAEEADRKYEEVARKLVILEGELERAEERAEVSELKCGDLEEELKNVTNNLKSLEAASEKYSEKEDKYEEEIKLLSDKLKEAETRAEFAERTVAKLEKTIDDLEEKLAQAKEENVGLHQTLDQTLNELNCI

log2 fold change, inactive:
TBL2 (UniProt Q9Y4P3) -0.016, UBR4 (UniProt Q5T4S7) -0.003, TPM4 isoform 2 (UniProt P67936) 0.031, TBL3 (UniProt Q12788) 0.02, TTF2 (UniProt Q9UNY4) 0.008, TJP1 isoform 2 (UniProt Q07157) 0.023, TRIM65 (UniProt Q6PJ69) 0.025, UBE3C (UniProt Q15386) -0.001, UBAP2 (UniProt Q5T6F2) 0.009, TUBA1B (UniProt P68363) 0.009, TSPAN13 (UniProt O95857) -0.032

compound: CCCS(=O)(=O)Nc1ccc(F)c(C(=O)c2c[nH]c3ncc(Cl)cc23)c1F; test: as above
Outline: as §1

log2 fold change, inactive:
TPP2 (UniProt Q5VZU9) 0.061, TUBGCP3 (UniProt Q96CW5) 0.026, TEX30 (UniProt Q5JUR7) 0.033, TPM1 isoform 4 (UniProt P09493) -0.012, TRAPPC9 isoform 2 (UniProt Q96Q05) 0.001, TUT4 (UniProt Q5TAX3) -0.007, TRIM33 (UniProt H0Y612) 0.007, TECR (UniProt Q9NZ01) 0.054, TP53RK (UniProt Q96S44) 0.047, THEMIS2 (UniProt Q5TEJ8) 0.11, TTC38 (UniProt Q5R3I4) 0.03, TPM4 (UniProt P67936) 0.009, TMOD1 (UniProt P28289) -0.02, TOX4 (UniProt O94842) 0.005, TMEM199 (UniProt Q8N511) 0.026, UBE4A isoform 2 (UniProt Q14139) -0.001, TMEM87B (UniProt Q96K49) 0.047, TMPO (UniProt P42167) 0.008, TTI2 (UniProt Q6NXR4) 0, TUBB3 (UniProt Q13509) 0.018, TUBB (UniProt P07437) 0.003, TLK1 isoform 2 (UniProt Q9UKI8) -0.003, TRA2A (UniProt Q13595) -0.033, TBL2 (UniProt Q9Y4P3) -0.013, UBR4 (UniProt Q5T4S7) 0.016, TPM4 isoform 2 (UniProt P67936) -0.016, TBL3 (UniProt Q12788) 0.003, TTF2 (UniProt Q9UNY4) 0.037, TJP1 isoform 2 (UniProt Q07157) 0, TRIM65 (UniProt Q6PJ69) 0.085, UBE3C (UniProt Q15386) 0.006, UBAP2 (UniProt Q5T6F2) 0.016, TUBA1B (UniProt P68363) 0, TSPAN13 (UniProt O95857) -0.03

compound: CCN(CCCOc1ccc2c(Nc3cc(CC(=O)Nc4cccc(F)c4)[nH]n3)ncnc2c1)CCOP(=O)(O)O [barasertib]; test: as above
Outline: as §1

log2 fold change, inactive:
TPP2 (UniProt Q5VZU9) -0.002, TUBGCP3 (UniProt Q96CW5) -0.078, TEX30 (UniProt Q5JUR7) 0.109, TPM1 isoform 4 (UniProt P09493) -0.036, TRAPPC9 isoform 2 (UniProt Q96Q05) 0.007, TUT4 (UniProt Q5TAX3) 0.024, TRIM33 (UniProt H0Y612) 0.087, TECR (UniProt Q9NZ01) 0.082, TP53RK (UniProt Q96S44) 0, THEMIS2 (UniProt Q5TEJ8) -0.052, TTC38 (UniProt Q5R3I4) 0.102, TPM4 (UniProt P67936) 0.047, TMOD1 (UniProt P28289) 0.027, TOX4 (UniProt O94842) 0.017, TMEM199 (UniProt Q8N511) 0.009, UBE4A isoform 2 (UniProt Q14139) -0.009, TMEM87B (UniProt Q96K49) 0.091, TMPO (UniProt P42167) 0.003, TTI2 (UniProt Q6NXR4) 0.005, TUBB3 (UniProt Q13509) -0.042, TUBB (UniProt P07437) -0.051, TLK1 isoform 2 (UniProt Q9UKI8) 0.06, TRA2A (UniProt Q13595) -0.194, TBL2 (UniProt Q9Y4P3) -0.015, UBR4 (UniProt Q5T4S7) 0.02, TPM4 isoform 2 (UniProt P67936) 0.021, TBL3 (UniProt Q12788) 0.042, TTF2 (UniProt Q9UNY4) 0.027, TJP1 isoform 2 (UniProt Q07157) -0.003, TRIM65 (UniProt Q6PJ69) 0.013, UBE3C (UniProt Q15386) 0.016, UBAP2 (UniProt Q5T6F2) -0.007, TUBA1B (UniProt P68363) 0.013, TSPAN13 (UniProt O95857) -0.033
